“And” between values parts separate entries of the source, which are not always exact repeats. Equal values may be shown once. Compounds without any hit were thinned out: in the full panel of roughly 83,000, 20% have a hit.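 Activity criterion: percent growth below 10, measured after cells in 96-well plates were exposed to a single compound concentration for 48 hours.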 Values without a mark were called inactive. The source made the active and inactive calls.

Some test systems named below: DU-145 prostate; K-562 leukemia; MALME-3M melanoma; MDA-MB-231 breast; RXF 393 renal; SF-268 CNS; SF-295 CNS; SF-539 CNS; UACC-257 melanoma; M14 melanoma; HCT-15 colon; HT29 colon; SNB-75 CNS; SNB-19 CNS; U251 CNS; PC-3 prostate; SK-MEL-5 melanoma; UACC-62 melanoma; SK-MEL-28 melanoma.
What all share (test): NCI-60 one-dose screen, 48 h (100 = growth as untreated, 0 = no growth, -100 = all killed)
Common to all, as to details: 10 µM unless noted

With `O=C1c2ccccc2C(=O)c2sc(Nc3ccc(Cl)cc3)nc21`, the growth with DU-145 prostate was -78.3% (active); with K-562 leukemia, 4.83% (active); in the experiment on MALME-3M melanoma, -79.6% (active); with MDA-MB-231 breast it was 6.43% (active); in the experiment with RXF 393 renal, 17%; in the experiment on SF-268 CNS, 42%. Besides, the growth is 98.4% in the experiment on SF-295 CNS; 2.24% (active) in the experiment with SF-539 CNS; -16% (active) in the experiment on UACC-257 melanoma; -2.34% (active) with M14 melanoma; -68.7% (active) with HCT-15 colon; 92.5% with HT29 colon. In addition, the growth in the experiment on SNB-75 CNS is 33.1%; in the experiment on SNB-19 CNS, 79.5%; in the experiment on U251 CNS, 4.35% (active); in the experiment with PC-3 prostate, 2.24% (active); with SK-MEL-5 melanoma it was 13%; with UACC-62 melanoma, 18.4%. Besides, the growth in the experiment on SK-MEL-28 melanoma was -9.35% (active).
Take `O=C(/C=C\c1cc(Br)ccc1O)/C=C/c1cc(Br)ccc1O`: the growth is 2.79% (active) in the experiment with DU-145 prostate; 5.64% (active) in the experiment with K-562 leukemia; -5.41% (active) with MALME-3M melanoma; 0.442% (active) in the experiment with MDA-MB-231 breast; -49.4% (active) in the experiment on RXF 393 renal; -17.9% (active) in the experiment on SF-268 CNS. For the same molecule, the growth with SF-295 CNS was -1.61% (active); in the experiment on SF-539 CNS, -49.1% (active); in the experiment with UACC-257 melanoma, -16.7% (active); in the experiment on M14 melanoma, -51.7% (active); in the experiment on HCT-15 colon it was 0% (active); in the experiment on HT29 colon it was -54.2% (active). Besides, the growth was -8.46% (active) in the experiment with SNB-75 CNS; -52.7% (active) in the experiment with SNB-19 CNS; -82.6% (active) in the experiment on U251 CNS; -16% (active) in the experiment on PC-3 prostate; -87.5% (active) in the experiment with SK-MEL-5 melanoma; -67.5% (active) in the experiment on UACC-62 melanoma. In addition, in the experiment on SK-MEL-28 melanoma, the growth is -66.9% (active).
For the molecule `COc1cc(/C=C/C(C)=O)ccc1O`, the growth in the experiment on DU-145 prostate was 105% and 101%; in the experiment on K-562 leukemia, 105% and 98.2%; with MALME-3M melanoma, 90.6% and 137%; in the experiment on MDA-MB-231 breast, 96.4% and 111%; in the experiment with RXF 393 renal it was 100% and 121%; in the experiment with SF-268 CNS it was 90.3% and 99%. In addition, the growth in the experiment with SF-295 CNS was 107% and 114%; in the experiment with SF-539 CNS it was 86.1% and 93.9%; in the experiment with UACC-257 melanoma, 106% and 109%; with M14 melanoma it was 99.7% and 101%; in the experiment on HCT-15 colon, 96.9% and 96.3%; with HT29 colon, 109% and 125%. In addition, the growth is 98.4% and 82.5% in the experiment with SNB-75 CNS; 98.3% and 112% with SNB-19 CNS; 103% and 104% in the experiment on U251 CNS; 92.5% and 102% in the experiment on PC-3 prostate; 97% and 113% in the experiment on SK-MEL-5 melanoma; 88.5% and 107% in the experiment with UACC-62 melanoma. The growth in the experiment with SK-MEL-28 melanoma is 112% and 103%.
Consider `OC(CNc1ccnc2cc(Cl)ccc12)CNc1ccnc2cc(Cl)ccc12`, for which the growth with DU-145 prostate was 57.4%; in the experiment with K-562 leukemia, 2.44% (active); with MALME-3M melanoma, -77.9% (active); in the experiment with MDA-MB-231 breast, -56.5% (active); in the experiment on RXF 393 renal, 97.4%; in the experiment on SF-268 CNS it was 82.2%. The growth was 71.6% with SF-295 CNS; -79.8% (active) in the experiment on SF-539 CNS; 93.5% with UACC-257 melanoma; 20.1% in the experiment on M14 melanoma; 97% with HCT-15 colon; 7.67% (active) in the experiment with HT29 colon. For the same molecule, the growth in the experiment with SNB-75 CNS is 31.8%; with SNB-19 CNS, 41.3%; in the experiment with U251 CNS, 3.22% (active); in the experiment on PC-3 prostate, 69.7%; with SK-MEL-5 melanoma, 53.7%; in the experiment on UACC-62 melanoma, 88.3%. Also, the growth in the experiment on SK-MEL-28 melanoma is -82.7% (active).
With `NC(=S)N/N=C\c1nccc2c(C(F)(F)C(F)(F)C(F)(F)F)cccc12`, the growth is 1.56% (active) with DU-145 prostate; 4.7% (active) with K-562 leukemia; -3.69% (active) in the experiment on MALME-3M melanoma; 36.9% with MDA-MB-231 breast; -11.7% (active) in the experiment on RXF 393 renal; 13% in the experiment on SF-268 CNS. The growth was 7.4% (active) with SF-295 CNS; -10.3% (active) in the experiment with SF-539 CNS; -18.2% (active) with UACC-257 melanoma; -19.2% (active) with M14 melanoma; 28.2% with HCT-15 colon; 8.84% (active) in the experiment with HT29 colon. Besides, the growth with SNB-75 CNS is 20.2%; with SNB-19 CNS, 21.8%; in the experiment with U251 CNS, -9.91% (active); with PC-3 prostate, 9.51% (active); with SK-MEL-5 melanoma it was -54.7% (active); in the experiment with UACC-62 melanoma, -39.8% (active). For the same molecule, the growth in the experiment with SK-MEL-28 melanoma is 25.2%.
For the molecule `CN(Cc1cnc2nc(N)nc(N)c2n1)c1ccc(C(=O)NC(CCC(=O)O)C(=O)O)cc1` (stereo not drawn), the growth in the experiment on DU-145 prostate was 26.7%; in the experiment with K-562 leukemia it was 18.7%; in the experiment on MALME-3M melanoma, 43.8%; in the experiment on MDA-MB-231 breast, 82.8%; with RXF 393 renal, 46.1%; in the experiment on SF-268 CNS, 25.5%. Moreover, the growth with SF-295 CNS was 20%; in the experiment with SF-539 CNS it was 22.2%; in the experiment with UACC-257 melanoma, 53%; with M14 melanoma, 10.9%; in the experiment on HCT-15 colon, 26.4%; in the experiment with HT29 colon, 27.6%. Besides, the growth with SNB-75 CNS was 59.6%; with SNB-19 CNS it was 47.2%; in the experiment on U251 CNS, 35.7%; with PC-3 prostate, 62.1%; in the experiment with SK-MEL-5 melanoma it was 23.3%; in the experiment on UACC-62 melanoma, 21.2%. Besides, the growth in the experiment on SK-MEL-28 melanoma is 62.2%.
As for `CCC(CCCN(CC)CCc1ccccc1)OC(=O)c1cc(OC)c(OC)c(OC)c1` (stereo not drawn), the growth with DU-145 prostate is 104%; in the experiment with K-562 leukemia it was 76.4%; with MALME-3M melanoma it was 98.9%; in the experiment on MDA-MB-231 breast, 78.8%; in the experiment with RXF 393 renal it was 89.7%; in the experiment on SF-268 CNS, 82.7%. For the same molecule, the growth in the experiment on SF-295 CNS was 90.1%; in the experiment with SF-539 CNS, 93.1%; in the experiment with UACC-257 melanoma, 85.4%; with M14 melanoma it was 90.1%; in the experiment on HCT-15 colon it was 89.8%; in the experiment on HT29 colon it was 57.3%. Besides, the growth was 65.3% in the experiment on SNB-75 CNS; 92.3% in the experiment on SNB-19 CNS; 90.8% in the experiment with U251 CNS; 82.4% in the experiment with PC-3 prostate; 91.3% with SK-MEL-5 melanoma; 90.7% in the experiment on UACC-62 melanoma. Moreover, in the experiment on SK-MEL-28 melanoma, the growth was 98.5%.
